Compounds with a hit are over-represented: about 0.96% of the library has one in this group of screens.
Fluorescein fluor = fluorescein region autofluorescence; Compound autofluorescence, 480/540 nm, fluorescein-equivalent; stronger effect = higher value; max fluorescein-equivalent concentration, M; hit rate 0.91% among 59,000; AID 593; in the data active means max fluorescein-equivalent concentration above about 10 nM; inconclusive means between about 1.1 nM and that limit
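Spectral profiling of library compounds in the fluorescein window (480 nm excitation, 540 nm emission) after 15 min at room temperature in pH 8.0 Tris (100 mM). Values are dye-equivalent concentrations.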
Resorufin autofl = compounds fluorescent in resorufin spectral region; max dye-equivalent concentration, M; hit rate 0.04% among 59,000; Compound fluorescence, resorufin region 547/598 nm, buffer; stronger effect = higher value
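Compounds in 100 mM Tris, pH 8.0, incubated 15 min at room temperature, then fluorescence read at 547 nm excitation/598 nm emission. Signal converted to dye-equivalent concentration via an on-plate six-point resorufin standard curve, per compound concentration.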
TexasRed autofl = Texas Red region autofluorescence | Compound fluorescence, Texas Red channel, 547/618 nm; stronger effect = higher value | max dye-equivalent concentration, M | hit rate 0.06% among 59,000; in the data active means max dye-equivalent concentration above about 10 nM; inconclusive means between about 1.1 nM and that limit
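qHTS profiling of intrinsic compound fluorescence; 100 mM Tris pH 8.0; 15 min RT; ex 547 / em 618 nm; response expressed as Texas Red dye-equivalent concentration from six-point plate standard.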
A647 autofl = A647 region autofluorescence. AID 592. Compound fluorescence, A647 channel (570/671 nm), Tris buffer. max dye-equivalent concentration, M. 59,000 tested, under 10 active;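 further: values scaled relative to a standard on each plate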
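Tris 100 mM pH 8.0; cpd + A647 stds pin-transferred; 15 min RT; CCD imager, ex 570/em 671. Output = A647-equivalent conc. per cpd conc.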
A488 fluor = compound fluoresces in the A488 spectral region; compound autofluorescence, A488 spectral region, dye equivalency; Compound Type: qHTS ECL - MLSMR; max dye equivalency, M; hit rate 0.1% among 59,000; AID 591
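Read-out: relative fluorescence at 480/540 nm, expressed as Alexa 488 dye-equivalent concentration from a six-point A488 standard included per plate. Conditions: 100 mM Tris, pH 8.0; 15 min incubation, room temperature.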
Rhodamine fluor = compound autofluorescence in rhodamine spectral region; Rhodamine-region fluorescence, 547/598 nm, Tris buffer; stronger effect = higher value; max dye-equivalent concentration, M; hit rate 0.05% among 59,000; AID 594; in the data active means max dye-equivalent concentration above about 11 nM; inconclusive means between about 1.1 nM and that limit
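Intensities are converted to rhodamine-equivalent concentration using a six-point rhodamine standard on each plate. Compounds sit 15 min at room temperature in 100 mM Tris buffer, pH 8.0; read uses the 547/598 nm excitation/emission pair.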
Starred values were filed as active, the others as inactive; i = inactive; ? = inconclusive; ! = not active in a repeat. Unless noted, how the calls were made is not given here.

SMILES	Fluorescein fluor	Resorufin autofl	TexasRed autofl	A647 autofl	A488 fluor	Rhodamine fluor
Cc1csc(NC(=O)c2sc3nc(-c4cccs4)ccc3c2N)n1	1.4e-08M*	i	i	1e-09	i	i
CCCC(=O)Nc1ccc(NC(=O)Cc2ccccc2)cn1	?	i	i	3.3e-09	i	i
CCOC(=O)N1CCc2c(sc3c2C(=O)NC(c2ccc(-c4ccc(Cl)cc4)o2)N3)C1 (configuration not stated)	i	i	i	1e-09	i	i
O=C(c1ccco1)[C@@H]1[C@@H]2C(=O)N(c3ccc(F)cc3)C(=O)[C@@H]2C2c3ccccc3C=CN21 (some centres not stated)	1.3e-08M*	i	?	5.7e-09	i	i
CN(C)c1ncc2nc(-c3cccs3)c(=O)n(-c3ccccc3)c2n1	?	i	i	1.3e-09	i	i
COc1ccc(O)c(C(=O)c2cc(C#N)c(=O)n(-c3c(C)n(C)n(-c4ccccc4)c3=O)c2)c1	1.2e-07M*	i	i	1e-09	?	i
CN1CCc2c(sc3c2C(=O)NC(c2ccc4c(c2)OCO4)N3)C1 (configuration not stated)	?	i	?	2.3e-08	i	i
Fc1ccccc1N1CCN(c2nc3ccccc3n3nnnc23)CC1	1.6e-08M*	i	i	3.1e-08	i	i
CCN(CC)CC[n+]1ccc2c(C)c3[nH]c4ccccc4c3c(C)c2c1	1.7e-08M*	i	i	4e-08	i	i
CN1CCN(Cc2nc3cccc4c3c([n+]2[O-])-c2ccccc2-4)CC1	1.4e-08M*	i	i	1e-09	i	i
CCOC(=O)c1cnc(-n2nc(C)cc2C)nc1Nc1ccc(N(C)C)cc1	?	i	?	4.5e-08	i	i
O=C1c2cccc3c(N4CCCCC4)ccc(c23)C(=O)N1c1ccccn1	2.7e-07M*	i	i	2.3e-09	1.3e-08M*	i
c1cnc(N2CCN(c3nc4ccccc4n4cnnc34)CC2)nc1	i	i	i	6.2e-09	i	i
Cc1c2cccc(Sc3ccccc3)c2c2c3c(cccc13)[S+](c1ccccc1)C2 (configuration not stated)	?	i	?	2.7e-09	i	i
CCC1(c2ccccc2)C(=O)NCNC1=O	1.2e-08M*!	i	i	3.4e-08	i	i
N#Cc1cccc(NC(=O)N2CC[C@@]3(CCCN(C(=O)c4cccc(F)c4)C3)C2)c1	?	i	i	1.4e-08	i	i
CCOC(=O)[C@H](CCc1ccccc1)N[C@@H](C)C(=O)N1[C@H](C(=O)O)C[C@H]2CCC[C@@H]21	1e-08M*	i	i	2.6e-08	i	i
Cc1ccc([C@@H]2C3COCC=C3C(C#N)=C(N)C2(C#N)C#N)o1 (some centres not stated)	1.2e-08M*	i	i	1.9e-08	i	i
C[C@@H](N)/C(N)=N/O	i	i	i	3.4e-08	i	i
CCCOc1ccc(N)cc1N	1.9e-08M*	i	i	1e-09	i	i
CC(C)=CCNc1ncnc2c1c(C#N)cn2[C@H]1O[C@@H](CO)[C@@H](O)[C@@H]1O	i	i	i	1e-09	i	i
CC(CS(=O)(=O)c1cccc2cccnc12)N1CCCCC1 (configuration not stated)	1.6e-08M*	i	i	4.8e-08	i	i
O=C(NC12CC3CC(CC(C3)C1)C2)c1cnccn1	1.1e-08M*	i	?	1.8e-09	i	i
COc1ncc2nc(-c3cn(C)c4ccccc34)c(=O)n(-c3ccccc3)c2n1	1.5e-08M*	i	i	6.3e-09	i	i
CC(=O)[C@@H]1[C@@H]2C(=O)N(c3ccc(F)c(Cl)c3)C(=O)[C@@H]2C2c3ccccc3C=CN21 (some centres not stated)	3.3e-08M*	?	?	3.5e-08	?	?
SMILES	Fluorescein fluor	Resorufin autofl	TexasRed autofl	A647 autofl	A488 fluor	Rhodamine fluor
CN1CCc2c(sc3c2C(=O)NC(/C=C/c2ccco2)N3)C1 (configuration not stated)	1.3e-08M*	i	i	4.3e-08	i	i
NC(=O)N/N=C1\CC[C@H](O)C[C@@H]1CC(=O)O	i	i	i	1e-09	i	i
O=C(c1csnn1)N1CCC2(CCCN(Cc3ccccc3)C2)CC1	i	i	i	1e-09	i	i
CN(C)c1ccc(NC(=O)CCCc2ccccc2)cc1	?	i	?	3.9e-08	i	i
CC(C)[C@@H]1NC(=O)[C@H](CCCCN)NC(=O)[C@H](Cc2c[nH]c3ccccc23)NC(=O)[C@H](Cc2ccc(O)cc2)NC(=O)[C@H](C)N(C)C(=O)[C@H](Cc2ccccc2)NC1=O	i	i	i	6.1e-09	i	i
CCN(CC)CCN1C(=O)c2cccc3cc(N)cc(c23)C1=O	3.9e-08M*	i	i	1.2e-09	?	i
Cc1ccc(C2c3sc(=O)[nH]c3SC3C(=O)NC(=O)C32)cc1 (configuration not stated)	1.2e-08M*	i	i	1e-09	i	i
CN1CCN([C@@H]2Cc3ccccc3Sc3ccc(Cl)cc32)CC1	?	i	i	1e-09	i	i
CCCCCCCCCCCCC/C=C\[C@H](O)[C@H](N)CO	?	i	i	2.4e-08	i	i
CC(=O)Nc1nc2n(n1)C(c1ccc(F)cc1)C=C(c1ccccc1)N2 (configuration not stated)	1.4e-08M*	i	i	4.1e-08	i	i
COCCCNC(=O)C(C#N)c1nc2ccccc2nc1N1CCN(Cc2ccccc2)CC1 (configuration not stated)	i	i	i	3e-08	i	i
Nc1nc(Cn2nnc(-c3ccccc3F)n2)nc(N2CCOCC2)n1	i	i	i	1.8e-08	i	i
CCOC(=O)c1ccc(CC(=O)c2oc3cc(O)ccc3c2C)o1	2.3e-08M*	i	?	4.9e-09	i	i
CN(C)Cc1ccccc1-c1nccc(NCc2cccs2)n1	1.1e-08M*	i	i	1.5e-09	i	i
Nc1c(C(=O)Nc2ccccc2)sc2nc(-c3ccco3)ccc12	1.6e-08M*	i	?	6.2e-09	i	i
O=C(O)C[C@@H](C(=O)O)c1ccccc1[N+](=O)[O-]	i	i	i	1e-09	i	i
NC(N)=N/N=C\c1ccc(O)c(C(=O)O)c1	i	i	i	1e-09	i	i
CCOC(=O)c1cc2c(=O)n3ccccc3nc2n(Cc2ccccc2)c1=N	1.6e-07M*	i	i	2e-08	?	i
CCOC(=O)N1CC=C2C(C#N)=C(N)C(C#N)(C#N)[C@H](c3ccccc3OCC)[C@H]2C1	?	i	?	3.7e-09	i	i
COc1ccc(NC(=O)[C@@H]2[C@@H]3C(=O)N(C4CCCCC4)C(=O)[C@@H]3C3c4ccccc4C=CN32)cc1 (some centres not stated)	?	i	i	1.8e-09	i	i

Assay outcomes as filed in PubChem.
